Screening data deposited in PubChem BioAssay by Broad Institute.
F508del corr: correctors of CFTR F508del function in bronchial epithelial cells. hit rate 0.36% among 350,000. activity (quench increase), % at 7.58 µM. CFBE cells, YFP halide quenching; stimulated with forskolin plus potentiator P3; % fluorescence drop versus neutral controls;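 active = mean added fluorescence quench of at least 8% versus neutral control, with both replicates also reaching 8%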;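 also: cells transiently co-express mutant CFTR-F508del with the halide-sensitive YFP; corrector assay measuring rescue of mutant channel to the surface after 24 h compound exposure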
PAX8 reporter: inhibitors of PAX8 transcriptional activity in RMG-I cells; RMG-I TPO-luciferase reporter, SteadyGlo, 24 h; inhibition, % at 12.6 µM; hit rate 1.2% among 360,000; AID 652154;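 active = mean replicate inhibition at least 60% with every replicate also reaching 60%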;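 also: luciferase light reporting Pax8 driven TPO promoter activity; plate controls were median of neutral control wells for no effect and mitoxantrone controls for full effect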
Env fusion inh: inhibitors of HIV Env-mediated cell fusion; hit rate 1.1% among 360,000; HeLa-JRFL Env/CEM21 cell fusion, luciferase; inhibition, % at 12.3 µM;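 active = mean replicate inhibition score of at least 50 and every replicate individually at or above 50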;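 also: 0% = plate neutral controls and 100% = maraviroc near 300 nM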
INS-1E GSIS act: primary screen for activators of insulin secretion dependent on glucose, INS-1E cells, GLuc reporter luminescence. hit rate 0.61% among 370,000. activation, % at 16.6 µM. AID 743287. INS-1E GLuc reporter insulin secretion, 2-3 h;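 active = lowest replicate activation of at least 40%, so every replicate reaches that level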;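 also: 0% = median of neutral control wells and 100% = median of IBMX positive control wells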
EWS-Fli block: EWS/Fli transcriptional activity inhibition. A673 NR0B1-luciferase reporter, viability-normalised. hit rate 0.67% among 350,000. inhibition, % at 12.6 µM;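 active = mean inhibition of at least 50% after viability correction, with every replicate also passing that limit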;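 also: firefly luciferase signal divided by Alamar Blue viability fluorescence both relative to DMSO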
PGC1a acetyl inh: lowers PGC1a acetylation signal in U2OS cells. inhibition, % at 15.6 µM. hit rate 0.17% among 350,000. AlphaScreen anti-acetyl-lysine; with virally co-expressed GCN5 acetyltransferase;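 active = every replicate shows inhibition of at least 40%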;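 also: 0% = neutral control wells and 100% = positive control wells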
Numbers without * were called inactive; x = no result given; [ ] = another dose, or the depositor's remark. Hits are enriched below; roughly 2.7% of the tested compounds scored in any of these assays.

SMILES | F508del corr | PAX8 reporter | Env fusion inh | INS-1E GSIS act | EWS-Fli block | PGC1a acetyl inh
S=C(NCCCc1cnc[nH]1)NCCCN(Cc1ccccc1)c1ccc(Br)cn1 | -2 | 19 | 26 | 43 | 13 | x
COc1cccc(-c2ccc3c(c2)[C@H]2[C@H](CCN2S(=O)(=O)c2cccc(OC)c2)[C@H](CO)N3)c1 | 4 | 11 | x | 6 | -15 | 9
CO[C@@H]1CN(C)C(=O)c2ccc(NC(=O)Nc3c(C)noc3C)cc2OC[C@H](C)N(CC2CC2)C[C@@H]1C | 1 | -13 | -10[16.7 µM] | 10 | -8 | 101*
COCCNC(=O)C[C@@H]1CC[C@@H]2[C@H](COC[C@H](O)CN2C(=O)c2cc(Cl)cc(Cl)c2)O1 | 1 | -6 | -9[16.7 µM] | 8 | 6 | 5
CCNC(=O)C[C@H]1CC[C@@H]2[C@@H](COc3ccc(NC(=O)Nc4cccc(OC)c4)cc3C(=O)N2C)O1 | -1 | -16 | 59*[16.7 µM] | -3 | -11 | -2
CN1CCN(C(=O)C[C@@H]2C[C@@H]3c4cc(NC(=O)C5CCC5)ccc4O[C@@H]3[C@@H](CO)O2)CC1 | 1 | 1 | -12[16.7 µM] | 2 | 2 | 2
COCC(=O)Nc1ccc2c(c1)[C@H]1C[C@H](CC(=O)NCc3ccc(Cl)cc3)O[C@@H](CO)[C@H]1O2 | 1 | 8 | 3[16.7 µM] | -3 | -5 | -1
COc1cc(C(=O)NC(=S)N(CCc2ccccc2)CCc2ccccc2)cc(OC)c1OC | x | 75* | 34 | -4 | x | -4
Cc1ccc(S(=O)(=O)N(C)C[C@@H]2Oc3c(NC(=O)c4ccc(-c5nccs5)cc4)cccc3C(=O)N([C@@H](C)CO)C[C@@H]2C)cc1 | 2 | 95* | -36[16.7 µM] | 13 | -6 | 2
CN(C)S(=O)(=O)c1cccc(-n2sc3ccccc3c2=O)c1 | -5 | -50 | -9 | 65* | 10 | 3
C[C@@H]1CN([C@@H](C)CO)S(=O)(=O)c2ccc(C3=CCCCC3)cc2O[C@@H]1CN(C)S(=O)(=O)c1ccc(F)cc1 | 0 | x | 62*[16.7 µM] | 1 | 16 | -3
COc1ccccc1-c1cnc2c(c1)C(=O)N([C@@H](C)CO)C[C@@H](C)[C@@H](CN(C)C(=O)c1ccccc1)O2 | -4 | 3 | 10[16.7 µM] | 12 | -1 | 4
CC1=C/C(=N\OS(=O)(=O)c2ccccc2)C(C)=CC1=O | x | x | x | 250 | x | 60*
Cc1ccc(-c2csc(N(CCCN(C)C)C(=O)c3ccco3)n2)cc1 | 0 | -13 | 0 | -3 | -7 | -5
Cc1noc(C)c1S(=O)(=O)N(C)C[C@H]1OCCCC[C@@H](C)Oc2ccc(NC(=O)Nc3ccc(C(F)(F)F)cc3)cc2C(=O)N([C@@H](C)CO)C[C@@H]1C | 4 | x | 67*[16.7 µM] | 1 | 1 | 6
O=c1[nH]nc(-c2ccc(F)cc2)cc1Cc1cccs1 | -1 | -1 | 5 | 46* | 1 | x
O=C(NC1CCCc2ccccc21)C1CCN(S(=O)(=O)c2cccc(C(F)(F)F)c2)CC1 (configuration not stated) | -1 | 70* | x | -20 | 15 | x
O=C(Nc1ccc(F)cc1)C1CCN(C(=O)c2ccc(F)cc2)CC1 | 14* | 0 | -11 | x | 4 | 2
O=C(NCCc1ccncc1)[C@H]1[C@H](CO)[C@H]2Cn3c(ccc(-c4ccccc4)c3=O)[C@@H]1N2 | -1 | x | x | 4 | -3 | x
C=CCC[C@H](Cc1ccc(F)cc1)C(=O)OC[C@@H](Cc1c[nH]c2ccccc12)NC(=O)[C@@H](CC=C)CC(=O)N[C@@H](CO)Cc1ccccc1 | 4 | 78* | -2 | x | -2 | -9
CN1CCN(C(=O)C[C@@H]2CC[C@H]3[C@@H](COC[C@@H](O)CN3Cc3cccc(Cl)c3)O2)CC1 | -3 | 0 | x | 17 | 1 | -6
Cc1nc2c(-c3ccc(F)cc3)cnn2c2c1CCC2 | x | -1 | -37 | 44* | -23 | x
COc1cccc(-c2ccc([C@H]3[C@@H](CO)N4CCCCN(Cc5cncnc5)C[C@H]34)cc2)c1 | 3 | -22 | x | 10 | -20 | -1
CCCn1nc(C(=O)NC2CCCC2)c2ccccc2c1=O | 5 | 5 | x | 58* | 6 | -7
